Experimental data taken from PubChem BioAssay (NCATS).
Inconclusive results are not listed. Entries that show only a call come without a potency. A number with no mark means an inactive call. The source made the active and inactive calls. The call rests on the fitted dose curve; in most records, active means well fitted cell-killing curve with a large enough effect; inconclusive means small, poorly fitted or top-dose-only effect, or effect the other way; inactive means flat fitted curve, though single readings scatter.

Experiments:
Test in all cases: Primary qHTS to identify gynecologic anti-cancer compounds using libraries of approved drugs and bioactive compounds (AID 1345084); further: nearly all actives have a fitted effect of over 55% in size
[1] = tested on: CASKI; settings: Gynecologic cancer cell panel viability, ATPlite luminescence, 48 h; series mostly up to 57.5 µM
Summary of the method: (§1)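 Cells, 1,000 per well, plated 16 h, then exposed 48 h at 37 C to compounds. Viability by ATPlite luminescence after 15 min at room temperature.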

[2] = tested on: Es-2; settings: Gynecologic cancer cell panel viability, ATPlite luminescence, 48 h; series mostly up to 57.5 µM
Summary of the method: as §1

[3] = tested on: HeLa; settings: Gynecologic cancer cell panel viability, ATPlite luminescence, 48 h; series mostly up to 57.5 µM
Summary of the method: as §1

[4] = tested on: Hek293T; settings: Gynecologic cancer cell panel viability, ATPlite luminescence, 48 h, control line for the selectivity index; series mostly up to 57.5 µM
Summary of the method: as §1

[5] = tested on: OV90; settings: Gynecologic cancer cell panel viability, ATPlite luminescence, 48 h; series mostly up to 57.5 µM
Summary of the method: as §1

[6] = tested on: PA-1; settings: Gynecologic cancer cell panel viability, ATPlite luminescence, 48 h; series mostly up to 57.5 µM
Summary of the method: as §1

[7] = tested on: JEG-3; settings: Gynecologic cancer cell panel viability, ATPlite luminescence, 48 h; series mostly up to 57.5 µM
Summary of the method: as §1

[8] = tested on: CAOV3; settings: Gynecologic cancer cell panel viability, ATPlite luminescence, 48 h; series mostly up to 57.5 µM
Summary of the method: as §1
Potency means the concentration at half of the fitted maximal effect.

SMILES: Nc1nc(O)c(C2=C3C(=Nc4ccccc43)C(=O)NCC2)[nH]1
- Potency [1]: inactive
- Potency [2]: inactive
- Potency [3]: inactive
- Potency [4]: inactive
- Potency [5]: inactive
- Potency [6]: inactive

SMILES: C=C(C)C(=O)OC1CC2(C)OC(=CC2=O)C(=C)CC2OC(=O)C(=C)C12 (stereo not given)
- Potency [1]: inactive
- Potency [2]: 4.47 µM (active)
- Potency [3]: inactive
- Potency [4]: 6.31 µM (active)
- Potency [7]: inactive
- Potency [6]: 7.94 µM (active)

SMILES: CCS(=O)c1nc(-c2cccc(OCc3ccccc3)c2)cc(C(F)(F)F)n1 (stereo not given)
- Potency [1]: inactive
- Potency [2]: inactive
- Potency [3]: inactive
- Potency [5]: inactive

SMILES: C=C1C(=O)OC2C(OC(=O)C=C(C)C)C(C)=C3C(=O)C=C(C)C3C(O)C12 (stereo not given)
- Potency [1]: inactive
- Potency [3]: inactive

SMILES: CC[C@@H](C)Nc1cc(C(=O)NC2CC3CC[C@@H](C2)N3c2ccc(C(=O)C3CC3)cn2)c(C)cc1C(N)=O (stereo not given in full)
- Potency [8]: 0.794 µM (active)
- Potency [4]: 0.316 µM (active)
- Potency [5]: 0.316 µM (active)
- Potency [6]: 0.316 µM (active)

SMILES: Fc1ccc(-n2cc(CCCCN3CCC4(CC3)OCc3ccccc34)c3ccccc32)cc1
- Potency [1]: inactive
- Potency [2]: inactive
- Potency [3]: inactive
- Potency [4]: inactive
- Potency [7]: inactive

SMILES: O=C1C(Cc2ccc(O)cc2)N2C(=O)CCN(C(=O)NCc3ccccc3)C2CN1Cc1cccc2ccccc12 (stereo not given)
- Potency [1]: inactive
- Potency [2]: 8.91 µM (active)
- Potency [7]: inactive

SMILES: CN[C@H]1CC[C@@H](c2ccc(Cl)c(Cl)c2)c2ccccc21
- Potency [1]: 28.2 µM (active)

SMILES: CC(=O)O[C@H]1CC(C)(C)CC2[C@]13CO[C@@]21CCC2[C@@]4(C)CC[C@H](O[C@@H]5OC[C@H](O[C@@H]6O[C@H](CO)[C@@H](O)[C@H](O)[C@H]6O[C@@H]6OC[C@@H](O[C@@H]7O[C@H](CO)[C@@H](O)[C@H](O)[C@H]7O)[C@H](O)[C@H]6O)[C@H](O)[C@H]5O[C@@H]5O[C@H](CO)[C@@H](O)[C@H](O)[C@H]5O)[C@@](C)(CO)C4CC[C@@]2(C)[C@]1(C)C[C@H]3O (stereo not given in full)
- activity change, negative = cytotoxicity [1]: -12% [at 6.55 µM]
- activity change, negative = cytotoxicity [3]: -20% [at 6.55 µM]
- Potency [4]: 2.82 µM (active)

SMILES: C[C@@H](Nc1ncnc2[nH]c(-c3ccc(O)cc3)cc12)c1ccccc1
- Potency [1]: 22.4 µM (active)
- Potency [2]: inactive
- Potency [4]: inactive
- Potency [7]: inactive
- Potency [5]: inactive
- Potency [6]: inactive

SMILES: COc1cc2c(Nc3cc(F)c(Cl)c(Cl)c3)ncnc2cc1OCC1CCCN(C)CCC1
- Potency [8]: 12.6 µM (active)
- Potency [7]: inactive
- Potency [5]: 15.8 µM (active)

SMILES: C=C1/C(=C/C=C2\CCC[C@]3(C)[C@@H]([C@H](C)CC[C@@H](O)C(C)(C)O)CC[C@@H]23)C[C@@H](O)C[C@@H]1O
- Potency [1]: inactive
- Potency [2]: inactive

SMILES: CCOC(=O)c1cnc2ccc(-c3cncc(NS(=O)(=O)c4ccccc4)c3)cn12
- Potency [1]: 2 µM (active)
- Potency [2]: 3.16 µM (active)
- Potency [3]: 1.58 µM (active)
- Potency [4]: 1.78 µM (active)
- Potency [7]: 7.08 µM (active)
- Potency [5]: 11.2 µM (active)
- Potency [6]: 1.78 µM (active)

SMILES: O=C(NO)c1cnc(N2CCN(S(=O)(=O)c3ccc4ccccc4c3)CC2)nc1
- Potency [8]: inactive
- Potency [5]: 3.98 µM (active)

SMILES: Cc1ccc(C)c(-c2cc(C(F)(F)F)nn2-c2ccc(S(N)(=O)=O)cc2)c1
- Potency [1]: inactive
- Potency [3]: 31.6 µM (active)

SMILES: C=C(C=O)[C@]1(O)C[C@@]2(C)C(=CC1=O)C=C[C@H](OC(=O)/C=C/C=C/[C@H](C)CC)[C@@H]2C
- Potency [1]: inactive
- Potency [2]: inactive
- Potency [3]: inactive
- Potency [7]: inactive

SMILES: C=C1C(=O)O[C@H]2CC(=C)[C@H]3CC[C@@](C)(O)[C@@H]3CC12 (stereo not given in full)
- Potency [1]: inactive
- Potency [2]: inactive
- Potency [3]: inactive
- Potency [5]: inactive

SMILES: CC(C)n1nc(C#Cc2ccccc2)c2c(N)ncnc21
- Potency [1]: inactive
- Potency [2]: inactive
- Potency [3]: inactive
- Potency [4]: inactive
- Potency [5]: inactive
- Potency [6]: inactive

SMILES: O=C(NNc1nc2cc(F)ccc2n2cccc12)c1cnccn1
- Potency [1]: inactive
- Potency [2]: 7.08 µM (active)
- Potency [3]: inactive
- Potency [4]: 3.55 µM (active)
- Potency [7]: inactive
- Potency [5]: 5.01 µM (active)
- Potency [6]: 3.55 µM (active)

SMILES: CO[C@@H]1CC(OC2CCC3(C)C(CCC45CCC(C6=CC(=O)OC6)C(C)(CCC43)C5=O)C2)O[C@H](C)[C@@H]1O[C@@H]1O[C@H](CO[C@@H]2O[C@H](CO)[C@@H](O)[C@H](O)[C@H]2O)[C@@H](O)[C@H](O)[C@H]1O (stereo not given in full)
- activity change, negative = cytotoxicity [1]: -0.149% [at 11.6 µM]
- Potency [2]: 3.16 µM (active)
- activity change, negative = cytotoxicity [5]: -22.2% [at 11.6 µM]

SMILES: CCc1cc(C(N)=O)ccc1-n1nc(C(C)C)c2c(-n3cnc(-c4cnn(C)c4)c3)ccnc21
- Potency [1]: inactive
- Potency [2]: inactive
- Potency [3]: inactive
- Potency [7]: inactive

SMILES: CN(C)CCN(Cc1ccc(-c2ccc(CNCCc3ccccc3)cc2)cc1)C(=O)CCC1CCCC1
- Potency [8]: 5.62 µM (active)
- Potency [7]: 25.1 µM (active)
- Potency [5]: 22.4 µM (active)

SMILES: Cn1c(=O)c2c(ncn2Cc2ccc(C(C)(C)C)cc2)n(C)c1=O
- Potency [8]: inactive
- Potency [7]: 14.1 µM (active)
- Potency [5]: 10 µM (active)

SMILES: COc1cc(CCC2=NN=C(NC(=O)c3ccc(N4C[C@@H](C)N[C@@H](C)C4)cc3)C2)cc(OC)c1
- Potency [3]: 20 µM (active)

SMILES: COC(C)(C)CCn1nc(Nc2c(C)cccc2C)c2cnc(Nc3ccc(OCCN4CCCC4)c(F)c3)nc21
- Potency [2]: 15.8 µM (active)
- Potency [5]: 14.1 µM (active)
- Potency [6]: 2.82 µM (active)

SMILES: O=C(Nc1ccc(N2C(=O)[C@@H]3[C@H](C2=O)[C@@H]2C=C[C@H]3C2)c(Cl)c1)c1ccccn1
- Potency [3]: inactive
